Where “and” joins values, the source holds several entries; their conditions need not be identical. Equal entries are not always repeated. Calls of active or inactive are those of the source. Rule for the calls: active = hit-call score of the fitted dose curve at least 0.9, where 1 is the maximum; inactive = score below 0.9.
Columns and labels:
[1] = read-out: urokinase plasminogen activator (uPA), PLAU (gene 5328); assay: BSK_BE3C_uPA: BioMAP Diversity Plus: BE3C Assay for urokinase plasminogen activator (uPA) Biomarker Activity (AID 2283038); conditions: primary human bronchial epithelial cells; actives raise or lower the signal
How it was run: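 Human primary bronchial epithelial cells were exposed to chemical for 24 h, then uPA levels were measured by ELISA. Responses were fitted bidirectionally against DMSO as negative control and baseline. Parallel SRB staining of total protein gauged overt cytotoxicity.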

[2] = read-out: Urokinase-type plasminogen activator receptor (uPAR), PLAUR (gene 5329); assay: BSK_BE3C_uPAR: BioMAP Diversity Plus: BE3C Assay for Urokinase-type plasminogen activator receptor (uPAR) Biomarker Activity (AID 2283039); conditions: primary human bronchial epithelial cells; actives raise or lower the signal
How it was run: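 A uPAR ELISA serves as the readout, taken 24 h after treating primary human bronchial epithelial cells. Responses in either direction are fitted against DMSO, which defines baseline activity.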

[3] = read-out: Interleukin-6 (IL6), IL6 (gene 3569); assay: BSK_CASM3C_IL6: BioMAP Diversity Plus: CASM3C Assay for Interleukin-6 (IL6) Biomarker Activity for (AID 2283040); conditions: primary human coronary artery smooth muscle cells; actives raise or lower the signal
[4] = read-out: Tissue plasminogen activator (tPA), PLAT (gene 5327); assay: BSK_BE3C_tPA: BioMAP Diversity Plus: BE3C Assay for Tissue plasminogen activator (tPA) Biomarker Activity (AID 2283041); conditions: primary human bronchial epithelial cells; actives raise or lower the signal
How it was run: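 Bidirectional curve fitting relative to DMSO defined activity, with tPA detected by ELISA in chemically treated human bronchial epithelial primary cells at 24 hours.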

[5] = read-out: Interleukin-8 (IL8), CXCL8 (gene 3576); assay: BSK_CASM3C_IL8: BioMAP Diversity Plus: CASM3C Assay for Interleukin-8 (IL8) Biomarker Activity (AID 2283042); conditions: primary human coronary artery smooth muscle cells; actives raise or lower the signal;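 note: IL-8 protein level quantified by ELISA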
[6] = read-out: Human Leukocyte Antigen - DR isotype (HLADR), HLA-DRA (gene 3122); assay: BSK_CASM3C_HLADR: BioMAP Diversity Plus: CASM3C Assay for Human Leukocyte Antigen - DR isotype (HLADR) Biomarker Activity (AID 2283043); conditions: primary human coronary artery smooth muscle cells; actives raise or lower the signal;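 note: cell-surface HLA-DR protein level quantified by ELISA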
[7] = read-out: Monocyte Chemoattractant Protein-1 (MCP1), CCL2 (gene 6347); assay: BSK_CASM3C_MCP1: BioMAP Diversity Plus: CASM3C Assay for Monocyte Chemoattractant Protein-1 (MCP1) Biomarker Activity (AID 2283046); conditions: primary human coronary artery smooth muscle cells; actives raise or lower the signal;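 note: MCP-1 level quantified by ELISA 24 h after dosing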
[8] = BSK_CASM3C_Proliferation: Cell Proliferation Assessment in the BioMAP Diversity Plus: CASM3C Assay (AID 2283047); conditions: primary human coronary artery smooth muscle cells;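 note: sulforhodamine B total protein stain as relative cell number at 560 nm; sub-confluent cells exposed 48 h before staining; fitted both ways against DMSO so gain or loss of cell number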
[9] = read-out: Monokine induced gamma interferon (MIG), CXCL9 (gene 4283); assay: BSK_CASM3C_MIG: BioMAP Diversity Plus: CASM3C Assay for Monokine induced gamma interferon (MIG) Biomarker Activity (AID 2283048); conditions: primary human coronary artery smooth muscle cells; actives raise or lower the signal
[10] = read-out: Thrombomodulin, THBD (gene 7056); assay: BSK_CASM3C_Thrombomodulin: BioMAP Diversity Plus: CASM3C Assay for Thrombomodulin Biomarker Activity (AID 2283051); conditions: primary human coronary artery smooth muscle cells; actives raise or lower the signal;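 note: thrombomodulin protein level measured by ELISA 24 h after dosing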
[11] = read-out: Tissue Factor, F3 (gene 2152); assay: BSK_CASM3C_TissueFactor: BioMAP Diversity Plus: CASM3C Assay for Tissue Factor Biomarker Activity (AID 2283052); conditions: primary human coronary artery smooth muscle cells; actives raise or lower the signal;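 note: cell surface tissue factor protein level read by ELISA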
[12] = read-out: Urokinase-type plasminogen activator receptor (uPAR), PLAUR (gene 5329); assay: BSK_CASM3C_uPAR: BioMAP Diversity Plus: CASM3C Assay for Urokinase-type plasminogen activator receptor (uPAR) Biomarker Activity (AID 2283054); conditions: primary human coronary artery smooth muscle cells; actives raise or lower the signal;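 note: cell-surface uPAR protein level quantified by ELISA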
[13] = read-out: Collagen III, COL3A1 (gene 1281); assay: BSK_hDFCGF_CollagenIII: BioMAP Diversity Plus: hDFCGF Assay for Collagen III Biomarker Activity (AID 2283056); conditions: primary human foreskin fibroblasts; actives raise or lower the signal
How it was run: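 Human foreskin primary fibroblasts were exposed to test chemicals for 24 h, after which collagen III was quantified by ELISA. Activity was fitted bidirectionally against DMSO as negative control and baseline.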

[14] = read-out: Epidermal growth factor receptor (EGFR), EGFR (gene 1956); assay: BSK_hDFCGF_EGFR: BioMAP Diversity Plus: hDFCGF Assay for Epidermal growth factor receptor (EGFR) Biomarker Activity (AID 2283057); conditions: primary human foreskin fibroblasts; actives raise or lower the signal
How it was run: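 Measured by ELISA: EGFR levels on primary human foreskin fibroblasts 24 h after chemical treatment, analysed relative to DMSO with bidirectional fitting.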

[15] = read-out: Interleukin-8 (IL8), CXCL8 (gene 3576); assay: BSK_hDFCGF_IL8: BioMAP Diversity Plus: hDFCGF Assay for Interleukin-8 (IL8) Biomarker Activity (AID 2283058); conditions: primary human foreskin fibroblasts; actives raise or lower the signal
How it was run: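 hDFCGF human dermal fibroblasts; 24 h chemical exposure; IL-8 by ELISA; bidirectional curve fit vs DMSO baseline; gain or loss of signal scored.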

[16] = BSK_hDFCGF_SRB: Viability Assessment in the BioMAP Diversity Plus: hDFCGF Assay (AID 2283061); conditions: primary human foreskin fibroblasts;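 note: cells exposed to compound for 24 h before the read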
How it was run: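 Human foreskin primary fibroblasts were treated with compound and assessed 24 h after dosing. Total protein was measured by sulforhodamine B staining (0.1% SRB after 10% TCA fixation, 560 nm read) as a cytotoxicity marker, with bidirectional fitting against DMSO baseline.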

[17] = read-out: Vascular cell adhesion molecule 1 (VCAM1), VCAM1 (gene 7412); assay: BSK_hDFCGF_VCAM1: BioMAP Diversity Plus: hDFCGF Assay for Vascular cell adhesion molecule 1 (VCAM1) Biomarker Activity (AID 2283065); conditions: primary human foreskin fibroblasts; actives raise or lower the signal;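 for AC50: VCAM-1 protein level quantified by ELISA after 24 h chemical exposure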
How it was run: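 Primary human foreskin fibroblasts (hDFCGF system) were dosed with chemical and VCAM-1 was measured by ELISA 24 h later. Bidirectional curve fitting used DMSO as negative control and activity baseline.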

[18] = read-out: Plasminogen activator inhibitor-1 (PAI1), SERPINE1 (gene 5054); assay: BSK_hDFCGF_PAI1: BioMAP Diversity Plus: hDFCGF Assay for Plasminogen activator inhibitor-1 (PAI1) Biomarker Activity (AID 2283066); conditions: primary human foreskin fibroblasts; actives raise or lower the signal
How it was run: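 PAI-1 levels, determined by ELISA, served as the endpoint in human foreskin fibroblast cultures exposed to compound for 24 h, with DMSO as baseline.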

[19] = read-out: Intercellular Adhesion Molecule 1 (ICAM1), ICAM1 (gene 3383); assay: BSK_KF3CT_ICAM1: BioMAP Diversity Plus: KF3CT Assay for Intercellular Adhesion Molecule 1 (ICAM1) Biomarker Activity (AID 2283067); conditions: primary human keratinocytes with fibroblasts; actives raise or lower the signal
How it was run: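 Human keratinocyte plus foreskin fibroblast primary co-culture was exposed to chemical for 24 h. ICAM-1 was then quantified by ELISA, and the data were fit bidirectionally against DMSO as the negative control and baseline.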

[20] = read-out: Interferon-gamma inducible Protein 10 (IP10), CXCL10 (gene 3627); assay: BSK_KF3CT_IP10: BioMAP Diversity Plus: KF3CT Assay for Interferon-gamma inducible Protein 10 (IP10) Biomarker Activity (AID 2283068); conditions: primary human keratinocytes with fibroblasts; actives raise or lower the signal
How it was run: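 ELISA read-out of IP-10 after 24 h chemical dosing of human skin primary co-culture (keratinocytes, foreskin fibroblasts). Gain or loss of signal relative to DMSO, bidirectional curve fit.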

Measured: AC50

CN(C)Cc1cc(C(C)(C)C)c(O)c(C(C)(C)C)c1
active: [13] 26.9 µM and 20 µM | [17] 12.1 µM and 20 µM
inactive: all other assays above

CN(C)c1ccc(C(c2ccccc2)c2ccc(N(C)C)cc2)cc1
active: [3] 9.64 µM | [4] 6.47 µM | [8] 9.42 µM | [10] 1.26 µM | [11] 7.33 µM | [13] 10.7 µM
inactive: all other assays above

Cc1cc(-n2nc3ccc(Cl)cc3n2)c(O)c(C(C)(C)C)c1
inactive: all assays above

CC[N+](CC)(CC(=O)Nc1c(C)cccc1C)Cc1ccccc1
inactive: all assays above

O=C(C(=O)c1ccccc1)c1ccccc1
inactive: all assays above

CC[N+](CC)(CC(=O)Nc1c(C)cccc1C)Cc1ccccc1 (tested in a mixture with another compound)
inactive: all assays above

CCCCCCC(O)CCCCCCCCCCC(=O)OC (stereo not given)
active: [18] 6.22 µM
inactive: all other assays above

CCCCCCCCCC/C=C/C1CC(=O)OC1=O (stereo not given)
active: [4] 14.5 µM
inactive: all other assays above

Oc1cccc2ccccc12
active: [10] 5.22 µM
inactive: all other assays above

CC(C)CC(=O)CC(C)CC(C)C (stereo not given)
active: [2] 34.9 µM | [3] 20 µM | [4] 29.4 µM | [6] 27.3 µM | [7] 34 µM | [8] 32 µM | [9] 32.1 µM | [11] 31.7 µM | [12] 30.4 µM | [16] 34.7 µM | [18] 32.2 µM | [19] 31.8 µM
inactive: [1] | [5] | [10] | [13] | [14] | [15] | [17] | [20]

CCCCCCCCCCCCCCCCCC[N+](C)(C)C
inactive: [2] | [10] | [13]
active: [1] 7.3 µM | [3] 8.51 µM | [4] 1.32 µM | [5] 9.19 µM | [6] 3.33 µM | [7] 3.5 µM | [8] 2.09 µM | [9] 9.22 µM | [11] 3.27 µM | [12] 6.31 µM | [14] 2.81 µM | [15] 8.41 µM | [16] 1.34 µM | [17] 2.33 µM | [18] 1.13 µM | [19] 3.6 µM | [20] 3.66 µM

Sc1nc2ccccc2s1
active: [11] 0.016 µM
inactive: all other assays above

CCCCCCCCCCC1CO1 (stereo not given)
active: [7] 6.3 µM | [11] 30.2 µM | [12] 34.3 µM | [13] 20 µM | [15] 28.5 µM | [16] 27.6 µM | [17] 25.7 µM | [18] 20 µM | [19] 29.3 µM | [20] 4.61 µM
inactive: all other assays above

Cc1cccnc1
inactive: all assays above

CN(C)CCC(c1ccc(Cl)cc1)c1ccccn1 (stereo not given)
inactive: all assays above
